Screens: PubChem, National Center for Advancing Translational Sciences (NCATS)
HBB splice mod: qHTS Assay for Modulators of Hemoglobin Beta Chain Splicing; HBB splicing reporter cell assay, activation; EGFP reporter with mutant IVS2-654 intron; response scale: normalised to 500 nM splice-correcting PNA; Potency, µM (top dose mostly 46.1 µM), for the others: at the top dose activation, most hits filed as activators; 0.06% of 65,000 active; AID 925, 2007; further: potency means the concentration at half of the fitted maximal effect; 0% is about no effect
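Compounds were applied for 2 days to HeLa EGFP-654 cells, 500/well in Optimem with 2% FCS. The reporter's EGFP is disrupted by mis-splicing of beta-globin intron IVS2-654. Readout: summed well GFP fluorescence from 488 nm laser scanning; reference was 500 nM antisense […] 654 PNA.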
Pol III holo inh: qHTS Assay for Inhibitors of DNA Polymerase III Holoenzyme System; reconstituted DNA polymerase III holoenzyme replication, biochemical; Potency, µM (highest dose often 57.1 µM), for inactives: top-dose activity change, negative = inhibition; 0.25% of 71,000 active; AID 603, 2007; further: potency means the concentration at half of the fitted maximal effect; on the % scale 0 is the no-effect control and ±100 the full control effect
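Reconstituted *E. coli* holoenzyme (0.35 nM Pol III, 1 nM beta, 154 nM SSB, 2 nM primase) was preincubated with compound for 15 min at RT. Synthesis on 1.4 nM ssM13Gori ran 35 min, then was stopped with PicoGreen/EDTA and read as dsDNA fluorescence.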
Epigenetic mod: qHTS Assay for Epigenetic Modulators; mouse C127i GFP locus derepression, cytometry, 30 h; Potency, µM (series often up to 46.1 µM), for the others: at the top dose GFP derepression (activation); 0.09% of 68,000 active; further: % of control where 0% means no effect
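Murine C127i mammary cells carrying a silenced, stably integrated CMV-driven GFP reporter were treated with compound for 30 hours at 37 C. After PBS washes, GFP-positive cells were counted by laser-scanning microplate cytometry.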
UbGFP stabilizer: Ubiquitin-GFP Assay | Ubiquitin-GFP reporter cells, proteasome inhibition, GFP fluorescence; response scale: untreated = 0%, 10 µM MG-132 = 100% | Potency, µM (series often up to 45.9 µM), without a hit: at the top dose activation (GFP accumulation), most hits filed as activators | 67,000 tested, under 10 active | AID 526, 2006; active means well fitted activation curve with a large enough effect, not every such curve was filed as active; inconclusive means small, poorly fitted or top-dose-only effect, or another doubt; inactive means no such curve, though single readings can be large or run the other way; further: potency means the concentration at half of the fitted maximal effect
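Proteasome block read as GFP accumulation: ubiquitin(G76V)-GFP U2OS cells exposed to compound (2.9 nM–46 uM) for 4 hr at 37 C. Normalization used untreated cells as 0% and 10 uM MG-132 as 100%; concentration-response curves fitted.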
Tau filament bind: qHTS Assay for Tau Filament Binding; Potency, µM (highest dose often 57.1 µM), for inactives: top-dose activity change, negative = inhibition; Microtubule-associated protein tau (Homo sapiens), P10636; 2% of 71,000 active; recombinant tau filaments, thioflavin S fluorescence, 15 h; filaments grown with octadecylsulfate alongside compound; AID 596, 2007;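 further: potency means the concentration at half of the fitted maximal effect; on the % scale 0 is the no-effect control and ±100 the full control effect; actives lower thioflavin S fluorescence by blocking filaments or displacing dye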
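ThS-based fibril read: tau 1 uM final, inducer ODS 30 uM final, 37 C for 15 h, ex 450/em 510 nm.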
15-hLO inh: qHTS Assay for Inhibitors of 15-hLO (15-human lipoxygenase) | purified 15hLO-1, xylenol orange hydroperoxide absorbance | Potency, µM (top dose mostly 57.1 µM), for inactives: top-dose activity change, negative = inhibition, hits mostly inhibitors | Polyunsaturated fatty acid lipoxygenase ALOX15 (Homo sapiens), P16050 | 1.4% of 74,000 active; further: potency means the concentration at half of the fitted maximal effect; on the % scale 0 is the no-effect control and ±100 the full control effect; nearly all actives have a fitted effect of over 55% in size
Target sequence (P16050 whole entry, looked up): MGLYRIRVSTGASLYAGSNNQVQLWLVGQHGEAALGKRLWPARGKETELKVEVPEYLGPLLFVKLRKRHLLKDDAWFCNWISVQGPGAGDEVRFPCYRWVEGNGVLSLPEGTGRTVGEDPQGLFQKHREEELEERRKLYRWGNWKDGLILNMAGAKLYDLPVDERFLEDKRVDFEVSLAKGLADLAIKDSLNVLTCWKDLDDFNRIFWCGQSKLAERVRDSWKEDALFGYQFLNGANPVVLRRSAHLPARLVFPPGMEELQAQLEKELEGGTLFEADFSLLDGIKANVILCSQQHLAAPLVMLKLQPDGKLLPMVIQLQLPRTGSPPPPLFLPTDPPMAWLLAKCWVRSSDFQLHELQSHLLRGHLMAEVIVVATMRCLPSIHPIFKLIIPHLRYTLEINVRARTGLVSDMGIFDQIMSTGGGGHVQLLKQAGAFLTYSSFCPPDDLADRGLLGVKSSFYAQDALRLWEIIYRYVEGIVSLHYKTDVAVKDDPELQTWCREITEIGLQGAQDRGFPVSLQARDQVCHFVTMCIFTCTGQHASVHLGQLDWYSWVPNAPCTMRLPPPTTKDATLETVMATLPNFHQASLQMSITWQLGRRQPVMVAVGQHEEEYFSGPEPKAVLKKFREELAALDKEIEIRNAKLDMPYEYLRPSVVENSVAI
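Inhibition is scored from a chromogenic endpoint. After 15 min enzyme-compound contact, arachidonic acid (50 uM final) reacts 6 min with 40 nM 15hLO-1 at room temperature, then Fe-XO reagent is added for 30 min and absorbance ratio recorded.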
* = called active by the depositor; i = inactive; ? = inconclusive; · = not tested or not shown; ! = repeats disagree; [ ] = dose if it differs, or a comment. This is a sample that favours compounds with a hit; in the whole collection about 3.2% have one here. Unless noted, the call rests on the fitted dose curve; in most records, active means well fitted curve in the direction sought with a large enough effect; inconclusive means small, poorly fitted or top-dose-only effect, or another doubt; inactive means no such curve, though single readings can be large; an effect the other way counts as inactive or inconclusive.

SMILES	HBB splice mod	Pol III holo inh	Epigenetic mod	UbGFP stabilizer	Tau filament bind	15-hLO inh
N#CC1=C(N)N2C(=C(C#N)C13CCCCC3)SC1CCCCC12O (stereo unspecified)	0%[57.5 µM]	-3%	-2%	-5%	16%	20µM*
C[C@H]1CC[C@H]2C(=O)N3[C@H](c4ccc(Br)cc4)[C@@H](C)CC[C@H]3C(=O)N2[C@@H]1c1ccc(Br)cc1	0%[9.22 µM]	·	·	·	·	-2%[11.4 µM]
Cc1nc(N)sc1-c1csc(Nc2ccccc2)n1	-1%	-1%	4%	4%	20µM*	?
CS[C@@H](CC(=O)O)C(=O)O	3%[9.22 µM]	-8%[11.4 µM]	0%[9.22 µM]	3%[9.17 µM]	6%[11.4 µM]	0%[11.4 µM]
CCN=c1scc(-c2ccc3c(c2)NC(=O)CO3)n1N=C1CCCC1	1%	2%	?	-3%	13µM*	-19%
O=S1(=O)N[C@H]2CC[C@@H]3NS(=O)(=O)N[C@H]4CC[C@H](N1)N4S(=O)(=O)N23	5%[9.22 µM]	-7%[11.4 µM]	0%[9.22 µM]	-9%[9.17 µM]	3.2µM*	2%[11.4 µM]
CC(C)[N+]1(C)[C@@H]2CC[C@H]1CC(OC(=O)[C@@H](CO)c1ccccc1)C2 (stereo partly specified)	0%[20.6 µM]	-3%	-1%	7%	?	7%[25.6 µM]
O=C(NCCO)c1ccc(-n2c(=O)c(=O)[nH]c3ccccc32)cc1	·	·	·	·	·	4%
On1onc2c3cc(-c4ccccc4)nc3ccc21	4%	-8%	9%	19%	13µM*	-30%
CC(=O)OC[C@@H]1O[C@H](CCO/N=C(\C)CCN2CCc3nc(-c4ccccc4)c(-c4ccccc4)cc3C2)C=C[C@@H]1OC(C)=O	2%[9.22 µM]	·	·	·	·	-1%[11.4 µM]
CC[C@H](C)[C@@H]1O[C@]2(CC[C@@H]1C)C[C@H]1C[C@H](CC=C(C)[C@@H](O[C@H]3C[C@H](OC)[C@H](O[C@H]4C[C@H](OC)[C@H](O)[C@H](C)O4)[C@H](C)O3)[C@@H](C)C=CC=C3CO[C@@H]4[C@@H](O)C(C)=C[C@H](C(=O)O1)[C@@]34O)O2	-2%	4%	0%	-5%	-8%	-11%
N=C(N)SCCSC(=N)N	1%[9.22 µM]	-5%[11.4 µM]	0%[9.22 µM]	-1%[9.17 µM]	6%[11.4 µM]	-6%[11.4 µM]
Cc1c(N=C/C=C/c2ccccc2)c(=O)n(-c2ccccc2)n1C	0%	1%	-4%	-9%	1%	4%
Cc1cc(O)ccc1Nc1nc(-c2sc(N)nc2C)cs1	-1%	5%	0%	5%	-13%	6%
Nc1nc(N)c2nc(CNc3ccc(C(=O)N[C@H](CCC(=O)O)C(=O)O)cc3)cnc2n1	1%	-6%	2%	-4%	24%	-18%
O=C(CSCc1ccc(Cl)cc1)c1ccco1	0%[57.5 µM]	-8%	-3%	2%	?	32µM*
Cc1ccc(C#N)cc1	-1%	1%	·	·	5%	8%
CCOc1[nH]c(/N=C/c2ccco2)c(C#N)c1C#N	7%[0.369 µM]	-3%	3%	0%	1%	25µM*
C[N+](C)(C)c1nc(N)nc2c1ncn2[C@H]1O[C@@H](CO)[C@@H](O)[C@H]1O	2%[9.22 µM]	-6%[11.4 µM]	-3%[9.22 µM]	-2%[9.17 µM]	2%[11.4 µM]	20%[11.4 µM]
N#CC1=C2SCN(Cc3ccccc3)CN2C(=O)CC1c1cccs1 (stereo unspecified)	0%	-6%	·	9%	0%	?
Cc1ccc2nc3c(cc2c1)CN(Cc1ccco1)C(=NCC1CCCO1)S3 (stereo unspecified)	0%[57.5 µM]	-16%	-2%	-2%	-4%	-29%
COc1ccc(-c2c3c(=O)n(C)c(=O)n(C)c3cn2C2CCCCC2)cc1	0%	-9%	0%	-2%	10%	25µM*
O=S(=O)(O)c1ccc2c(N=Nc3cccc4ccccc34)c(O)c(S(=O)(=O)O)cc2c1	4%[9.22 µM]	-9%[11.4 µM]	2%[9.22 µM]	4%[9.17 µM]	-11%[11.4 µM]	-2%[11.4 µM]
C=C(C#N)C(=O)OCC	1%	0%	·	·	3%	0%
O=C(c1ccc(Br)o1)N1CCN(c2ccc3nnc(-c4ccccc4)n3n2)CC1	-1%	-8%	-2%	6%	204%	16µM*
SMILES	HBB splice mod	Pol III holo inh	Epigenetic mod	UbGFP stabilizer	Tau filament bind	15-hLO inh
Cc1ccccc1-c1ccc2ncnc(-n3ccnc3)c2c1	0%	-12%	-5%[9.22 µM]	9%	141%	?
Cc1cc2cc(CNC(=O)c3cc4ccccc4o3)ccc2n1C	0%	0%	1%	7%	16µM*	?
C=CCn1c2ccccc2c2nnc(SCCCn3c(=O)[nH]c4ccccc43)nc21	-6%	-15%	3%	0%	3.2µM*	16µM*
CC(=O)N(c1ccc2oc(=O)sc2c1)S(=O)(=O)c1ccccc1	0%	0%	0%	-10%	5%	16µM*
COc1ccc(N2CCC(CNS(=O)(=O)c3cccc(C(F)(F)F)c3)C2)cc1 (stereo unspecified)	-1%	-4%	4%	0%	1.3µM*	0.79µM*
O=C(Nc1ccc2nc(-c3ccco3)[nH]c2c1)c1cccs1	2%	-4%	3%	-7%	20µM*	-27%
CNNCc1ccc(C(=O)NC(C)C)cc1	-2%[20.6 µM]	-8%[25.6 µM]	2%[20.6 µM]	-6%[20.5 µM]	-10%[25.6 µM]	7.9µM*
CCc1ccc(S(=O)(=O)Nc2ccc(O)c(C(=O)O)c2)cc1	·	·	·	·	·	-6%
CCOC(=O)C1=C(C)NC(C)=C(C(=O)OC)[C@H]1c1cccc(Cl)c1Cl	-1%	-7%	1%	-2%	3%	-22%
COc1cccc(-c2nc(NC3CCNCC3)c3ccccc3n2)c1	-2%	32µM*	6%[9.22 µM]	11%	-10%	?
C/C=C(/C(=C/C)c1ccc(O)cc1)c1ccc(O)cc1	·	·	-7%[20.6 µM]	·	·	25µM*
CC(C)c1cccc2nc3c(c([Si](C)(C)C)c12)Cn1c-3cccc1=O	0%	-6%	·	·	32µM*	·
CCCC(=O)N(c1ccc2oc(=O)sc2c1)S(=O)(=O)c1cccs1	-1%	-7%	0%	4%	4%	16µM*
COc1ccc(-n2c(=O)c(-c3cccs3)nc3cnc(Nc4cccc(OC)c4)nc32)cc1	10µM*	-1%	3.2µM*	?	i	-10%
N#CC1=C(N)C(C#N)(C#N)C(c2cccnc2)C2CCCC=C12 (stereo unspecified)	0%	-9%	5%	4%	i	25µM*
CC(N)CN (stereo unspecified)	0%	1%	·	·	6%	-1%
COc1ccc(C2C(C(C)=O)=C(C)N=c3s/c(=C\c4ccc5c(c4)OCO5)c(=O)n32)c(OC)c1 (stereo unspecified)	-1%[9.22 µM]	6%	-2%	15%	4µM*	-5%
CCC(=O)Nc1cccc(NC(=O)c2cc3ccccc3o2)c1	0%	-5%	-4%	-3%	4%	-13%
CCN(CC)c1ccc2cc(-c3nc4ccccc4n3C)c(=O)oc2c1	?	12%[11.4 µM]	10µM*	?	i[11.4 µM]	-5%[11.4 µM]
